# According to PubChem BioAssay (EPA / NIEHS):
# Results filed as inconclusive are left out. The source made the active and inactive calls. Rule for the calls: active = hit-call score of the fitted dose curve at least 0.9, where 1 is the maximum; inconclusive = response in the unintended direction; inactive = score below 0.9.
# Experiments:
# [1] = ACEA_AR_agonist_AUC_viability: ACEA Biosciences xCELLigence Real-Time Cell Analysis on Androgen Receptor Agonism for Viability (AID 2283775);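 for AC50: viability read 80 hours after compound addition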
# Outline: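 Read-out is area under the impedance curve at 80 h post-dose in 22Rv1 cells, with DMSO as baseline and signal loss taken as reduced viability. Compounds ran in duplicate from 100 uM final.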
# [2] = ACEA_ER_AUC_viability: ACEA Biosciences xCELLigence Real-Time Cell Analysis on Estrogen Receptor Agonism for Viability (AID 2283782);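 note: continuous compound exposure with impedance area under curve over 80 h; hit means loss of impedance signal meaning reduced cell growth or viability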
# Outline: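 T-47D human breast cells in phenol red-free RPMI1640 with 10% charcoal-stripped FBS were dosed with an 8-point 1:4 dilution series from 100 uM top final concentration, in duplicate. Impedance-based growth was followed for 80 h; AUC analysed versus DMSO.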
# [3] = target: Luciferin 4-monooxygenase (Photinus pyralis) (UniProt P08659); assay: CCTE_Simmons_QuantiLum_inhib_2: CCTE's Firefly Luciferase Inhibition Assay, Simmons Lab (AID 2283767)
# Outline: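 Recombinant firefly luciferase (5 ng/well, 200 mM potassium phosphate with 1 mg/ml BSA) was exposed to 8 concentrations from 5 nM to 87.5 uM (final, 0.5% DMSO) for 30 min at 37C in the dark. Loss of luminescence versus DMSO was read after injecting D-luciferin/ATP-analogue reagent.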
# AR (gene 367) [4] = target: AR (gene 367) (UniProt P10275); assay: ACEA_AR_antagonist_80hr: ACEA Biosciences xCELLigence Real-Time Cell Analysis on Androgen Receptor Antagonism for Proliferation (AID 2283787);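 note: hits lower the impedance growth signal relative to DMSO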
# Outline: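 Impedance readout (RT-CES), 80 h post-dose; loss-of-signal vs DMSO baseline. 22Rv1 cells in assay medium. Compounds: 8-pt 1:4 series, max 100 uM final, up to 0.5% DMSO; n = 2.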
# [5] = ACEA_AR_antagonist_AUC_viability: ACEA Biosciences xCELLigence Real-Time Cell Analysis on Androgen Receptor Antagonism for Viability (AID 2283776);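 note: area under impedance growth curve at 80 h after dosing as viability; hits lower the growth signal relative to DMSO meaning cytotoxicity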
# Outline: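 22Rv1 human prostate cancer cells were seeded on electrode plates, monitored overnight, then exposed to eight 1:4 dilutions from 100 uM final. Impedance-based growth kinetics at 80 h gave an AUC viability endpoint normalized to DMSO.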
# AR (gene 367) [6] = target: AR (gene 367) (UniProt P10275); assay: ACEA_AR_agonist_80hr: ACEA Biosciences xCELLigence Real-Time Cell Analysis on Androgen Receptor Agonism for Proliferation (AID 2283783);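 note: hits increase impedance growth signal above DMSO baseline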
# Outline: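 22Rv1 human prostate cancer cells were seeded after preconditioning in assay medium and monitored overnight, then dosed in an eight-point 1:4 dilution series from 100 uM (≤0.5% DMSO). Impedance-based growth was read at 80 h, gain-of-signal versus DMSO.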
# Sequence of AR (gene 367) (P10275 whole entry, looked up): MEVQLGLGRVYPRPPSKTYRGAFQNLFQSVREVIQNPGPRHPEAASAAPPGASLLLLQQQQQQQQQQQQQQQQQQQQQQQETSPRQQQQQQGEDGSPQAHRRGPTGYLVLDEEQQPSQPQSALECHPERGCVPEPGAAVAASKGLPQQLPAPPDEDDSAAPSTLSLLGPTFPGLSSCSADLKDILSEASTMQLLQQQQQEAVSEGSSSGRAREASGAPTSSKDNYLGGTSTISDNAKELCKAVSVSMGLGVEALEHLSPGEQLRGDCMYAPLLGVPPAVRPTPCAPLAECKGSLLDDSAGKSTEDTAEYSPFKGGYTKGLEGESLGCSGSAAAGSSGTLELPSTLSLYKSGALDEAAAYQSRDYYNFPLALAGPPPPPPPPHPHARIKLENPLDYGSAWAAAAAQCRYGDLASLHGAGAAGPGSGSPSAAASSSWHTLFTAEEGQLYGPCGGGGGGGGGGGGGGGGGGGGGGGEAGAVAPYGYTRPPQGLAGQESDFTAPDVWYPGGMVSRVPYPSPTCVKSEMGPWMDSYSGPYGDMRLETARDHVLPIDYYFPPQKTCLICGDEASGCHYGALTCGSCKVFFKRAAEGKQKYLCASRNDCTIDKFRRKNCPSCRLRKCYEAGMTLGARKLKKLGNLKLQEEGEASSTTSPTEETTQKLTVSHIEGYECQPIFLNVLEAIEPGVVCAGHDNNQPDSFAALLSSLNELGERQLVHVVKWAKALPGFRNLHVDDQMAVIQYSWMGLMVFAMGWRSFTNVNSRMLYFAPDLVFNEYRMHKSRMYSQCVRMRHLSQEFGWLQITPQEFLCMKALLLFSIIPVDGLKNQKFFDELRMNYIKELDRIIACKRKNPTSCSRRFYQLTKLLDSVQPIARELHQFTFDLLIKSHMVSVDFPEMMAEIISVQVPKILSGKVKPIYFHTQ
# Sequence of Luciferin 4-monooxygenase (Photinus pyralis) (P08659 whole entry, looked up): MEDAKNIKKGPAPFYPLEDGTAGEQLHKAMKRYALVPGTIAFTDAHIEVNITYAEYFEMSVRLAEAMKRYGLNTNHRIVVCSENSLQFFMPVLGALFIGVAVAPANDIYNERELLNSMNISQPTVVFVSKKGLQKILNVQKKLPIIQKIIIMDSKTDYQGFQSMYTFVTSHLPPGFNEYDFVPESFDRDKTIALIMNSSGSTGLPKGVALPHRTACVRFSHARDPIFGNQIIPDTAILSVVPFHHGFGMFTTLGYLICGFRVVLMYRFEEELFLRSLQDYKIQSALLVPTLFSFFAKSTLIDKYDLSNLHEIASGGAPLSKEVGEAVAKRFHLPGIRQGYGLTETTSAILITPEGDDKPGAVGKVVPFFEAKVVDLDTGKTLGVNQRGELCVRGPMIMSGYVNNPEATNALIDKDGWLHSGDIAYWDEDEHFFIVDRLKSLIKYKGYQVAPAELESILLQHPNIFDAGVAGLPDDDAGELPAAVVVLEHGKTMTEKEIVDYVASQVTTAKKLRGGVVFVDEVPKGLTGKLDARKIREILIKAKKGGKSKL
compound,measurement,setting,value
O=C1NC2NC(=O)NC2N1 (stereo not drawn),outcome,[1],inactive
same,outcome,[2],inactive
CCc1cc(Cc2cc(CC)cc(C(C)(C)C)c2O)c(O)c(C(C)(C)C)c1,outcome,[3],inactive
same,AC50,[1],24.3 µM (active)
same,AC50,[2],11.7 µM (active)
same,AC50,AR (gene 367) [4],24.1 µM (active)
COCCOCCOCCO,outcome,[1],inactive
Nc1ccccc1[N+](=O)[O-],outcome,[1],inactive
CC(C)CCCCCCc1ccc(OCCOCCO)cc1,outcome,[1],inactive
same,outcome,[5],inactive
same,outcome,[2],inactive
same,outcome,AR (gene 367) [6],inactive
same,outcome,AR (gene 367) [4],inactive
CCCCCC(C)=O,outcome,[1],inactive
C#CC(C)(O)CC(C)C (stereo not drawn),outcome,[1],inactive
CCCC(=O)OC(C)(C)Cc1ccccc1,outcome,[1],inactive
same,outcome,[5],inactive
CCCCCCC(CO)CCCC (stereo not drawn),outcome,[1],inactive
same,outcome,[5],inactive
C=CC(=O)OCCCC,outcome,[1],inactive
O=C1OC(=O)c2c(Cl)c(Cl)c(Cl)c(Cl)c21,outcome,[1],inactive
CCc1ccc(O)cc1,outcome,[3],inactive
same,outcome,[1],inactive
same,outcome,[2],inactive
same,outcome,AR (gene 367) [4],inactive
Clc1ccc(C(c2ccccc2Cl)C(Cl)Cl)cc1 (stereo not drawn),outcome,[1],inactive
CCCCCCCCCCCCCC(=O)OCC(O)CO (stereo not drawn),outcome,[1],inactive
same,outcome,[5],inactive
same,AC50,[2],81.6 µM (active)
same,outcome,AR (gene 367) [4],inactive
C=C(C)[C@@H]1CC=C(C)C(=O)C1,outcome,[1],inactive
O=C(O)c1ccc(O)cc1,outcome,[3],inactive
same,outcome,[1],inactive
same,outcome,[2],inactive
[O-]n1ccccc1=S.[O-]n1ccccc1=S.[Zn+2],outcome,[3],inactive
same,AC50,[1],11.8 µM (active)
same,AC50,[2],2.84 µM (active)
CCCCCCCC(=O)OCC(O)CO (stereo not drawn),outcome,[1],inactive
same,outcome,[5],inactive
same,outcome,[2],inactive
O=P(O)(O)O,outcome,[1],inactive
same,AC50,[5],8.69 µM (active)
same,outcome,[2],inactive
CCCOCCO,outcome,[1],inactive
same,outcome,[2],inactive
C=Cc1ccc(C)cc1,outcome,[1],inactive
same,outcome,[2],inactive
C[Si](C)(C)O[Si](C)(C)C,outcome,[1],inactive
CCCCCCCCCCCCN1CCCCCC1=O,outcome,[1],inactive
CCCCC1CCC(O)CC1 (stereo not drawn),outcome,[1],inactive
same,outcome,[5],inactive
same,outcome,[2],inactive
same,outcome,AR (gene 367) [4],inactive
CCC1(C)NC(=O)NC1=O (stereo not drawn),outcome,[1],inactive
same,outcome,[5],inactive
CCC(=O)O[C@@H]1C[C@H]2CC[C@]1(C)C2(C)C,outcome,[1],inactive
CCOc1ccccc1O,outcome,[3],inactive
same,outcome,[1],inactive
same,outcome,[2],inactive
CC(=O)O[C@@H]1CC2CCC1(C)C2(C)C (stereo partly drawn),outcome,[1],inactive
same,outcome,[5],inactive
same,outcome,AR (gene 367) [4],inactive
CC(C)CCCCCCCCCCCCCCC(=O)O,outcome,[3],inactive
same,outcome,[1],inactive
same,AC50,[2],50 µM (active)
CC1CC(O)CC(C)(C)C1 (stereo not drawn),outcome,[1],inactive
O=C1OC[C@H](Cc2cccc(O)c2)[C@H]1Cc1cccc(O)c1,outcome,[3],inactive
same,AC50,[5],8.21 µM (active)
OC[C@H]1O[C@@H]2O[C@H]3[C@H](O)[C@@H](O)[C@@H](O[C@H]4[C@H](O)[C@@H](O)[C@@H](O[C@H]5[C@H](O)[C@@H](O)[C@@H](O[C@H]6[C@H](O)[C@@H](O)[C@@H](O[C@H]7[C@H](O)[C@@H](O)[C@@H](O[C@H]8[C@H](O)[C@@H](O)[C@@H](O[C@H]9[C@H](O)[C@@H](O)[C@@H](O[C@H]1[C@H](O)[C@H]2O)O[C@@H]9CO)O[C@@H]8CO)O[C@@H]7CO)O[C@@H]6CO)O[C@@H]5CO)O[C@@H]4CO)O[C@@H]3CO,outcome,[1],inactive
same,outcome,[5],inactive
same,outcome,[2],inactive
OCCc1ccccc1,outcome,[1],inactive
same,outcome,[2],inactive
O=CCc1ccccc1,outcome,[1],inactive
same,AC50,[2],78.6 µM (active)
CCCCCCCCc1ccc(S(=O)(=O)O)cc1,outcome,[3],inactive
same,outcome,[1],inactive
same,outcome,[2],inactive
O=C1CCCC=CCCCCCCCCCC1,AC50,[2],84.1 µM (active)
CC1C2CC(CC2C2CCCC(O)C2)C1(C)C (stereo not drawn),AC50,[2],84.8 µM (active)
CCCC(=O)c1ccccc1,outcome,[2],inactive
CCCCCCCCSCCO,outcome,[1],inactive
same,AC50,[2],70.5 µM (active)
same,outcome,AR (gene 367) [6],inactive
same,outcome,AR (gene 367) [4],inactive
CS(C)=O,outcome,[1],inactive
same,outcome,[2],inactive
CCCCOC(=O)CCCCCCCC(=O)OCCCC,outcome,[1],inactive
same,outcome,[2],inactive
CCCCC(CC)COC(C)=O (stereo not drawn),outcome,[5],inactive
CCCCCCC(C)(C)S,outcome,[1],inactive
same,outcome,[2],inactive
CCCCCCCC/C=C\CCCCCCCC(=O)OCC,outcome,[1],inactive
same,outcome,[2],inactive
CCOC(=O)C1OC1c1ccccc1 (stereo not drawn),outcome,[1],inactive
same,outcome,[2],inactive
CN1CCOCC1,outcome,[2],inactive
ON=C1CCCCC1,outcome,[5],inactive
CCCCCCCCCCCCCCN(CCO)CCO,AC50,[1],23.7 µM (active)
same,AC50,[2],7.2 µM (active)
CC(=O)O[C@@H]1C[C@@H]2CC[C@@]1(C)C2(C)C,outcome,[2],inactive
CCC1CCCCC1,AC50,[2],75.8 µM (active)
Cc1ncc[nH]1,outcome,[2],inactive
CC(C)=CCCC(C)CCOC=O (stereo not drawn),AC50,[2],50 µM (active)
CCN(CC)C(=O)N(CC)CC,outcome,[2],inactive
CC(C)c1ccccc1O,outcome,[5],inactive
CCCCCCCCCCCC(=O)OCC(O)CO (stereo not drawn),outcome,[5],inactive
same,AC50,[2],50 µM (active)
Brc1ccc(Br)c(Br)c1,AC50,[2],34.9 µM (active)
CCCCCCC(=O)c1ccccc1,outcome,[1],inactive
same,outcome,[2],inactive
C=C1C[C@]23C[C@@]1(O)CC[C@H]2[C@@]12C=C[C@H](O)[C@@](C)(C(=O)O1)[C@H]2[C@@H]3C(=O)O,outcome,[5],inactive
same,outcome,[2],inactive
